In PubChem BioAssay (Tox21):
“And” between values parts separate entries of the source, which are not always exact repeats. Identical values can stand only once. Inconclusive results are not listed. Entries that show only a call come without a potency. The source holds several records for some structures; these can differ, active in one and inactive in another. The source made the active and inactive calls. Unless noted, calls come from the whole dose curve; as a rule, active = well fitted curve in the direction sought with a large enough effect in the repeat runs; inconclusive = weak or mixed curves; inactive = no such curve, though single readings can be large; an effect the other way counts as inactive or inconclusive.

Experiments:
[1] = qHTS assay to identify small molecule antagonists of the androgen receptor (AR) signaling pathway using the MDA cell line in the presence of 0.5 nM R1881 - cell viability counter screen (AID 1259242); note: nearly all actives have a fitted effect of over 45% in size; note: potency is the fitted concentration of half-maximal effect
Summary of the method: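 Viability of MDA-kb2 cells was multiplexed with the luciferase AR readout; after 16 hr with compounds and R1881 at 0.5 nM final, CellTiter-Fluor fluorescence was recorded.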

[2] = biological target: Estrogen receptor (Homo sapiens) (UniProt P03372); experiment: qHTS assay to identify small molecule antagonists of the estrogen receptor alpha (ER-alpha) signaling pathway using the BG1 cell line in the presence of 0.1 nM 17-beta-estradiol (AID 1259244); note: nearly all actives have a fitted effect of over 50% in size
Summary of the method: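 Estradiol at 0.1 nM (final) stimulates the endogenous ER-alpha of VM7Luc4E2 cells carrying an ERE-driven luciferase; compounds are co-incubated 22 h at 37C and luciferase output quantified by luminescence.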

[3] = qHTS assay to identify small molecule phospholipidosis (PLD) inducers (AID 1259344; active = well fitted curve in the direction sought with a large enough effect; an effect the other way counts as inactive or inconclusive)
Summary of the method: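 Phospholipidosis is scored by imaging LipidTOX-stained pits in HepG2 cells exposed to compound for 24 h at 37 C; pit counts and integrated intensities per well and per cell serve as outputs.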

[4] = qHTS assay to identify small molecule HDAC inhibitors (AID 1259364); note: potency is the fitted concentration of half-maximal effect;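 note: wild-type HCT-116 cells with endogenous class I/II HDAC activity; nearly all actives have a fitted effect of over 45% in size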
Summary of the method: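 Read-out: luminescence of HDAC-Glo I/II reagent, 30 min RT, reflecting class I/II deacetylase activity in whole HCT-116 cells pre-exposed 2 h to DMSO-dissolved compounds.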

[5] = qHTS assay to identify small molecule HDAC inhibitors - cell viability counter screen (AID 1259365); note: series mostly up to about 92 µM; nearly all actives have a fitted effect of over 50% in size
Summary of the method: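 HCT-116 wild-type, overnight attachment; 2hr drug exposure, 37C; CellTiter-Glo luminescent ATP readout after 30min RT.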

[6] = qHTS assay to identify small molecule agonists of the sonic hedgehog signaling (Shh) pathway - cell viability counter screen (AID 1259366); note: nearly all actives have a fitted effect of over 50% in size; note: potency is the fitted concentration of half-maximal effect
Summary of the method: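 Compounds in DMSO were pin-transferred onto 3T3 Gli1-Luc cells that had settled 4hr; plates then stood 24hr at 37C and 5% CO2. One hour before the end, CellTiter-Fluor was added and fluorescence recorded.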

[7] = qHTS assay to identify small molecule antagonists of the sonic hedgehog signaling (Shh) pathway (AID 1259369; calls by dose curve; note: nearly all actives have a fitted effect of over 45% in size; note: potency is the fitted concentration of half-maximal effect)
Summary of the method: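 For antagonist detection, the reporter line received test compounds together with conditioned medium, incubated 24hr at 37 C, 5% CO2, then luminescence was recorded following 30min room-temperature luciferase reagent incubation.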

[8] = qHTS assay to identify small molecule agonists of the androgen receptor (AR) signaling pathway in the presence of an antagonist - cell viability counter screen (AID 1259379); note: nearly all actives have a fitted effect of over 25% in size; note: potency is the fitted concentration of half-maximal effect
Summary of the method: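 Seed MDA-kb2 at 3,000 cells/well; incubate 5 hr, 37C, 0% CO2. Add nilutamide to 3.0uM final, then pin compounds at 15 concentrations. Incubate 16 hr. Add CellTiter-Fluor at 15 hr, read fluorescence after 1 hr.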

[9] = qHTS assay to identify small molecule agonists of the estrogen receptor beta (ER-beta) signaling pathway - cell viability counter screen (AID 1259380); note: nearly all actives have a fitted effect of over 30% in size
Summary of the method: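 CellTiter-Glo read, 30 min RT, same wells as bla assay; cells ER-beta-UAS-bla HEK293T; 16 hr compound, 37C; medium 2% charcoal-stripped FBS.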

[10] = qHTS assay to identify small molecule antagonists of the estrogen receptor beta (ER-beta) signaling pathway - cell viability counter screen (AID 1259382);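 note: HEK293T cells carrying ER-beta-UAS-bla reporter stimulated with estradiol; series mostly up to about 92 µM; nearly all actives have a fitted effect of over 55% in size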
Summary of the method: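 In this multiplexed counter screen, cells were seeded at 2,000 per well in medium with 2% charcoal-stripped FBS and incubated 6 hr before compound and 1nM final E2 were added. Sixteen hours later, ATP-based luminescence reported viability.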

[11] = biological target: Estrogen receptor (Homo sapiens) (UniProt P03372); experiment: qHTS assay to identify small molecule agonists of the estrogen receptor alpha (ER-alpha) signaling pathway in the presence of an antagonist (AID 1259383; calls by dose curve; note: nearly all actives have a fitted effect of over 15% in size; note: potency is the fitted concentration of half-maximal effect; for activation: top concentration of the series differs between compounds)
Summary of the method: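 Stably transfected VM7Luc4E2 reporter cells, kept 5 days in charcoal-stripped serum, received ICI-182,780 at 10.0nM final before compound addition. Following 22hr incubation at 37C and 5% CO2, luciferase signal was read by luminescence.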

[12] = qHTS assay to identify small molecule agonists or antagonists of the thyroid stimulating hormone receptor (TSHR) signaling pathway - wild type cell line counter screen (AID 1259384; calls by dose curve; note: potency is the fitted concentration of half-maximal effect)
Summary of the method: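 Counter screen in untransfected Hek293: compounds (15-point titration, triplicate) plus phosphodiesterase inhibitor Ro20-1724 added after 18 h plating; 30 min RT. Intracellular cAMP via competitive d2/cryptate immunoassay, 1 h incubation.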

[13] = biological target: Thyrotropin receptor (Homo sapiens) (UniProt P16473); experiment: qHTS assay to identify small molecule antagonists of the thyroid stimulating hormone receptor (TSHR) signaling pathway (AID 1259385; calls by dose curve; note: nearly all actives have a fitted effect of over 20% in size)
Summary of the method: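 Antagonist mode: compound-treated TSHR-expressing HEK293 cells were stimulated with 1.5 ng/mL TSH (final) in presence of Ro20-1724 for 30 min at RT. HTRF cAMP detection after 1 h; each compound tested at 15 concentrations, triplicate.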

[14] = qHTS assay to identify small molecule agonists of the sonic hedgehog signaling (Shh) pathway (AID 1259368; calls by dose curve;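 note: NIH/3T3-derived 3T3Gli1-Luc cells carrying a stable Gli1-driven firefly luciferase reporter; series mostly up to about 92 µM; nearly all actives have a fitted effect of over 15% in size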)
Summary of the method: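 A Gli1 transcriptional response element controlled firefly luciferase in 3T3Gli1-Luc cells. Compounds and a positive control were added 4 hr after plating, and cells were incubated a further 24 hr at 37 C before luminescence detection.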

[15] = qHTS assay to identify small molecule agonists of the estrogen receptor alpha (ER-alpha) signaling pathway in the presence of an antagonist - cell viability counter screen (AID 1259386);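 note: series mostly up to about 92 µM; cells exposed to compounds for 22 h at 37 °C before the viability read; nearly all actives have a fitted effect of over 30% in size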
Summary of the method: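 Viability counter screen using VM7Luc4E2 (full-length ER-alpha, four ERE-luciferase). The cells were treated with compounds alongside ICI-182,780 10.0nM for 22hr, and live-cell protease fluorescence was quantified with CellTiter-Fluor.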

[16] = qHTS assay to identify small molecule antagonists of the sonic hedgehog signaling (Shh) pathway - cell viability counter screen (AID 1259367); note: nearly all actives have a fitted effect of over 55% in size
Summary of the method: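 Cells: 3T3 Gli1-Luc, 2,000/well, 4 hr pre-incubation. Compounds in DMSO, then conditioned medium. Incubation 24 hr, 37C, 5% CO2. CellTiter-Fluor at 23 hr, 1 hr, fluorescence.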

[17] = biological target: Estrogen receptor beta (Homo sapiens) (UniProt Q92731); experiment: qHTS assay to identify small molecule agonists of the estrogen receptor beta (ER-beta) signaling pathway (AID 1259377; active = well fitted activation curve with a large enough effect in the signal ratio in the repeat runs, not every such curve was filed as active; the % refers to the signal ratio)
Summary of the method: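 qHTS in ER-beta-UAS-bla HEK293T cells: 6 hr settling, then 16 hr compound at 37C, then LiveBLAzer substrate 2 h at RT before fluorescence reading.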

[18] = biological target: Estrogen receptor beta (Homo sapiens) (UniProt Q92731); experiment: qHTS assay to identify small molecule antagonists of the estrogen receptor beta (ER-beta) signaling pathway (AID 1259378; active = well fitted inhibition curve with a large enough effect in the signal ratio in the repeat runs, not every such curve was filed as active; the % refers to the signal ratio)
Summary of the method: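 Antagonist mode: compounds added to beta-lactamase reporter HEK293T ER-beta-UAS cells stimulated with E2 (1nM final), 16 hr at 37C. LiveBLAzer B/G FRET substrate, 2 hours room temperature, fluorescence read-out.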

Sequence of Thyrotropin receptor (Homo sapiens) (P16473 whole entry, looked up): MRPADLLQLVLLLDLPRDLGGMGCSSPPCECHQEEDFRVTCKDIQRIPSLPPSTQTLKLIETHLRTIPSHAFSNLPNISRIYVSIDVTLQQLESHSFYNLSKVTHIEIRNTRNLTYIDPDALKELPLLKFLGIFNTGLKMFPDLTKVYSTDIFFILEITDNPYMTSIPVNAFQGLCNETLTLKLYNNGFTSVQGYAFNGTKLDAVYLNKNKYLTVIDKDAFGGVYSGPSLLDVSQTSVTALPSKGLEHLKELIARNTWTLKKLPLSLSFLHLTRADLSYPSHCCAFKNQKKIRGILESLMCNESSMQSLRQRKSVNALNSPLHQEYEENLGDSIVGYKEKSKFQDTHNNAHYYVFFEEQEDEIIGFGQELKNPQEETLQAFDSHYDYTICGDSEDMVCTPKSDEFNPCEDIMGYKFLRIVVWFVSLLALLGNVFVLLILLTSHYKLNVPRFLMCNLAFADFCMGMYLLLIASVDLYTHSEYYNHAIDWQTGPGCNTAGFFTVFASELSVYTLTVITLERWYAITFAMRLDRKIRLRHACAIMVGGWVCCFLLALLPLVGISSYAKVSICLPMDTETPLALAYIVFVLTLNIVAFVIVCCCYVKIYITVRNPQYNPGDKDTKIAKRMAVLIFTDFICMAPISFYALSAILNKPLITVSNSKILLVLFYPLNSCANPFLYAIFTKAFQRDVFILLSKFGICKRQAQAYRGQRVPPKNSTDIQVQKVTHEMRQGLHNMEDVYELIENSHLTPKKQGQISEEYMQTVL
Sequence of Estrogen receptor (Homo sapiens) (P03372 whole entry, looked up): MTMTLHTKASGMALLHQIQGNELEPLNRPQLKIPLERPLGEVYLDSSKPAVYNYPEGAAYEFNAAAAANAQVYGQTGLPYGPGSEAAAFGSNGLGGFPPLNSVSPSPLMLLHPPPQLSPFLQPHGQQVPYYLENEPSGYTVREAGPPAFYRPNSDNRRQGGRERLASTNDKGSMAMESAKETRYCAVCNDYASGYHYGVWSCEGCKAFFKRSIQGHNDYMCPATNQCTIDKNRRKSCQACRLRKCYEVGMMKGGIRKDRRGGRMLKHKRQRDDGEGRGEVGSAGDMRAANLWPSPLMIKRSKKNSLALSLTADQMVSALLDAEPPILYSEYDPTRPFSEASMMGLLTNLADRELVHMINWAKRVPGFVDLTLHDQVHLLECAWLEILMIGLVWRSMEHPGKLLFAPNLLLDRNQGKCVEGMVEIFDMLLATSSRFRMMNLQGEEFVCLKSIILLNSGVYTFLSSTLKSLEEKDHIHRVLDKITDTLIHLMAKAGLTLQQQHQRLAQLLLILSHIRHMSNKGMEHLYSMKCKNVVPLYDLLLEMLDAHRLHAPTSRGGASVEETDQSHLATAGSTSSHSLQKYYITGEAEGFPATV
Sequence of Estrogen receptor beta (Homo sapiens) (Q92731 whole entry, looked up): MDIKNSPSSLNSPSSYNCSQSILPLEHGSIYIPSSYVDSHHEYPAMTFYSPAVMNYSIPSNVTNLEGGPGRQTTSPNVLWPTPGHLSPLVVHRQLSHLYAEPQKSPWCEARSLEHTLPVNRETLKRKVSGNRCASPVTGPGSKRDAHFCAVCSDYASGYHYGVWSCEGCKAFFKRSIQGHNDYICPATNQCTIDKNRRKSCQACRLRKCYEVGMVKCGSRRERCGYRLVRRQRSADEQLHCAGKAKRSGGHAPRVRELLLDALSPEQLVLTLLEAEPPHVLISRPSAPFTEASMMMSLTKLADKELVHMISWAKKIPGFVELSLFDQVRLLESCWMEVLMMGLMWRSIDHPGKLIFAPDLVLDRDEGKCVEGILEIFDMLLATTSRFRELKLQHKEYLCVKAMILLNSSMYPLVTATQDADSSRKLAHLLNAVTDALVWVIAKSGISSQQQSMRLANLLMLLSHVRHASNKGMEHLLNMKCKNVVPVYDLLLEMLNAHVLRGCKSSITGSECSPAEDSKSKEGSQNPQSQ

Compound	Potency [1]	Potency [2]	Potency [3]	Potency [4]	outcome [5]	Potency [6]	Potency [7]	Potency [8]	Potency [9]	Potency [10]	Potency [11]	Potency [12]	outcome [13]	outcome [14]	Potency [15]	Potency [16]	outcome [17]	Potency [18]
C/C=C/c1ccc(O)c(OC)c1	inactive	inactive	inactive	inactive	inactive	inactive	inactive	inactive	inactive	inactive	inactive	inactive	inactive	–	–	–	–	–
CCCCCCCCOc1ccc(C(=O)c2ccccc2)c(O)c1	inactive	inactive	inactive	inactive	inactive	inactive	inactive	inactive	inactive	–	inactive	inactive	inactive	inactive	inactive	–	–	–
CC(C)(C)NCC(O)c1ccc(O)c(CO)c1 (configuration not stated)	inactive	inactive	inactive	inactive	inactive	inactive	inactive	inactive	inactive	–	inactive	15.8 nM (active) and 37.6 nM (active)	inactive	–	–	inactive	inactive	inactive
CCOC(=O)C(C)(C)Oc1ccc(Cl)cc1	inactive	inactive	inactive	inactive	inactive	inactive	inactive	inactive	inactive	inactive	inactive	inactive	inactive	–	–	–	inactive	inactive
C#C[C@]1(O)CC[C@H]2[C@@H]3CCC4=CC(=O)CC[C@@H]4[C@H]3CC[C@@]21CC	inactive	inactive	inactive	inactive	inactive	inactive	17.2 µM (active) and 13.7 µM (active)	inactive	inactive	–	6.87 µM (active) and 8.63 µM (active) and 8.41 µM (active)	inactive	inactive	–	–	–	–	–
COC(=O)c1ccc(O)cc1	inactive	inactive	inactive	inactive	inactive	inactive	inactive	inactive	inactive	inactive	inactive	inactive	inactive	–	–	–	inactive	inactive
Cc1ccc(O)c(-n2nc3ccccc3n2)c1	inactive	inactive	inactive	1.08 µM (active) and 2.17 µM (active) and 1.5 µM (active)	inactive	60.6 µM (active) and inactive	60.6 µM (active) and inactive	inactive	inactive	–	inactive and 1.54 µM (active)	inactive	inactive	–	inactive	inactive	inactive	inactive
Cc1cnc(NC(=O)C2=C(O)c3ccccc3S(=O)(=O)N2C)s1	inactive	inactive	inactive	inactive	inactive	inactive	inactive	inactive	inactive	inactive	inactive	–	–	–	–	–	inactive	inactive
COc1ccccc1O	inactive	inactive	inactive	inactive	inactive	inactive	inactive	inactive	inactive	–	inactive	inactive	inactive	–	–	inactive	inactive	inactive
COC(=O)c1ccc(C=O)cc1	inactive	inactive	–	inactive	inactive	inactive	inactive	inactive	inactive	inactive	inactive	–	–	inactive	inactive	inactive	–	inactive
Oc1cccc(O)c1	inactive	inactive	inactive	inactive	inactive	inactive	inactive	inactive	inactive	–	inactive	inactive	inactive	inactive	inactive	–	inactive	inactive
CCN1CCCC1=O	inactive	inactive	inactive	inactive	inactive	inactive	inactive	inactive	inactive	inactive	inactive	inactive	inactive	–	inactive	inactive	inactive	inactive
CN(C)C=O	inactive	inactive	–	inactive	inactive	inactive	inactive	inactive	inactive	inactive	inactive	inactive	inactive	–	–	inactive	inactive	inactive
C=CCOC(=O)CC(C)C	inactive	inactive	–	inactive	inactive	inactive	inactive	inactive	inactive	–	inactive	inactive	inactive	–	inactive	inactive	inactive	inactive
C=C(C)C(N)=O	inactive	inactive	–	inactive	inactive	inactive	inactive	inactive	inactive	inactive	inactive	inactive	inactive	inactive	–	inactive	–	–
CC(=O)/C=C/C1=C(C)CCCC1(C)C	inactive	inactive	–	inactive	inactive	inactive	inactive and 61.1 µM (active)	inactive	inactive	inactive	inactive	–	–	–	–	–	–	–
CO[C@H]1C=CO[C@@]2(C)Oc3c(C)c(O)c4c(O)c(c(/C=N/N5CCN(C)CC5)c(O)c4c3C2=O)NC(=O)/C(C)=C\C=C[C@H](C)[C@H](O)[C@@H](C)[C@@H](O)[C@@H](C)[C@H](OC(C)=O)[C@@H]1C	30.8 µM (active)	–	inactive	inactive	inactive	24.5 µM (active) and 15.5 µM (active) and 13.3 µM (active)	27.4 µM (active) and inactive	24.5 µM (active) and 27.6 µM (active) and 15 µM (active)	inactive	inactive	–	inactive	inactive	–	–	–	inactive	inactive
